Test results as given in PMC5700166.

Legend:
[1] = target: T1, GST-Nv-NF-kB (Ser allele) (Nematostella vectensis, UniProt A7UNT2 2-411); test: protein-binding microarray (PBM); PBM: ~300 nM protein, 6 mM HEPES pH 7.8, 80 mM KCl, 0.5 mM EDTA, 0.5 mM EGTA, 6% glycerol, 35 ng/ul poly-dIdC, 1% milk, 1 h, room temperature; Ap Aiptasia and Nv Nematostella (sea anemones) / Co Capsaspora / Aq Amphimedon (sponge) / Dm Drosophila / Hu human; RHD is the Rel homology domain; high values mean tight binding; conditions: dsDNA, one strand shown
T1 sequence: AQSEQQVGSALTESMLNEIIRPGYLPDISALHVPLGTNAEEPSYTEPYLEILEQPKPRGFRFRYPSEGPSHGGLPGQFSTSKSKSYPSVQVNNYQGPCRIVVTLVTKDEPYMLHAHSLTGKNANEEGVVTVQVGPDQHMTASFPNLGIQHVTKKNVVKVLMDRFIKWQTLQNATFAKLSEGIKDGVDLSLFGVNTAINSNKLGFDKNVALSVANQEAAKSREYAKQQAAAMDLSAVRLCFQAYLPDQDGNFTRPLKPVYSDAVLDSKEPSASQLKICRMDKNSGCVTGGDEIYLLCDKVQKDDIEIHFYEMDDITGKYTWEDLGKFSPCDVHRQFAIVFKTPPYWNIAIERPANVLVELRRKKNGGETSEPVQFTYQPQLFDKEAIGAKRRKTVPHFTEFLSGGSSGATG

GST-Hu-p50 = GST-Hu-p50 (Homo sapiens, UniProt P19838 7-356); test: as above; conditions: dsDNA, one strand shown
Sequence of GST-Hu-p50 (P19838 7-356): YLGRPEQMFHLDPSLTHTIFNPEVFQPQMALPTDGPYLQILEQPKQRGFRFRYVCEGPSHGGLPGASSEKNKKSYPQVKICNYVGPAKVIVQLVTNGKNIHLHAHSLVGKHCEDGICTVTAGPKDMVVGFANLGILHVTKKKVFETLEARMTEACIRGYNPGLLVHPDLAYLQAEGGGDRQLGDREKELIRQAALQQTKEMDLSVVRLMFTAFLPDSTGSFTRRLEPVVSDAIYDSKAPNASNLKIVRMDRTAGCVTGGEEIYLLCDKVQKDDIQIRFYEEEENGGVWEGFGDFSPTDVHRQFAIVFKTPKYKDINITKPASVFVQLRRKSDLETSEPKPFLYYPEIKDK

Row | Sequence | binding signal [1] | binding signal (GST-Hu-p50)
1 | CCGATTAACATCAGGGAATTCCATGATGTTAATCGGGTCTTGATTCGCTTGACGCTGCTG | 5.22 z-score | 4.7 z-score
2 | CCGATTAACATCAATATTTCCCATGATGTTAATCGGGTCTTGATTCGCTTGACGCTGCTG | 3.55 z-score | 3.27 z-score
3 | CCGATTAACATCACGGGAAACCCTGATGTTAATCGGGTCTTGATTCGCTTGACGCTGCTG | 3.35 z-score | 2.62 z-score
4 | CCGATTAACATCAAGGGGTCCCCTGATGTTAATCGGGTCTTGATTCGCTTGACGCTGCTG | 2.59 z-score | 3.06 z-score
5 | CCGATTAACATCAATCGTCCCCCTGATGTTAATCGGGTCTTGATTCGCTTGACGCTGCTG | 4.3 z-score | 3.44 z-score
6 | CCGATTAACATCAGGGAGATTTGTGATGTTAATCGGGTCTTGATTCGCTTGACGCTGCTG | 3.43 z-score | 3.58 z-score
7 | CCGATTAACATCAAAAAATGCCCTGATGTTAATCGGGTCTTGATTCGCTTGACGCTGCTG | 1.9 z-score | 3.14 z-score
8 | CCGATTAACATCAATACACCCCCTGATGTTAATCGGGTCTTGATTCGCTTGACGCTGCTG | 4.34 z-score | 4.34 z-score
9 | CCGATTAACATCACCCATCCCCCTGATGTTAATCGGGTCTTGATTCGCTTGACGCTGCTG | 4.96 z-score | 4.2 z-score
10 | CCGATTAACATCAGGGGGAAGCATGATGTTAATCGGGTCTTGATTCGCTTGACGCTGCTG | 6.05 z-score | 4.74 z-score
11 | CCGATTAACATCACCTCTTTCCCTGATGTTAATCGGGTCTTGATTCGCTTGACGCTGCTG | 3.91 z-score | 2.44 z-score
12 | CCGATTAACATCAGGGGATAAAATGATGTTAATCGGGTCTTGATTCGCTTGACGCTGCTG | 6.05 z-score | 3.95 z-score
13 | CCGATTAACATCAGGGGGAGAGATGATGTTAATCGGGTCTTGATTCGCTTGACGCTGCTG | 4.36 z-score | 4.17 z-score
14 | CCGATTAACATCACCGATTTCCCTGATGTTAATCGGGTCTTGATTCGCTTGACGCTGCTG | 5.28 z-score | 3.65 z-score
15 | CCGATTAACATCAGGGGTGGGAATGATGTTAATCGGGTCTTGATTCGCTTGACGCTGCTG | 1.67 z-score | 1.53 z-score
16 | CCGATTAACATCAGGGGGTACACTGATGTTAATCGGGTCTTGATTCGCTTGACGCTGCTG | 3.94 z-score | 3.13 z-score
17 | CCGATTAACATCAAATTCCCAAATGATGTTAATCGGGTCTTGATTCGCTTGACGCTGCTG | 3.82 z-score | 3.01 z-score
18 | CCGATTAACATCACGGGAAACTCTGATGTTAATCGGGTCTTGATTCGCTTGACGCTGCTG | 3.54 z-score | 2.31 z-score

Row | Sequence | binding signal [1] | binding signal (GST-Hu-p50)
19 | CCGATTAACATCAGAAGTTCCCATGATGTTAATCGGGTCTTGATTCGCTTGACGCTGCTG | 1.1 z-score | 1.09 z-score
20 | CCGATTAACATCAGGAAATGCCCTGATGTTAATCGGGTCTTGATTCGCTTGACGCTGCTG | 1.15 z-score | 2.89 z-score
21 | CCGATTAACATCAAAAAATACCATGATGTTAATCGGGTCTTGATTCGCTTGACGCTGCTG | 2.92 z-score | 2.43 z-score
22 | CCGATTAACATCAGGGACAGCCCTGATGTTAATCGGGTCTTGATTCGCTTGACGCTGCTG | 2.03 z-score | 3.54 z-score
23 | CCGATTAACATCAGGGATTCCCATGATGTTAATCGGGTCTTGATTCGCTTGACGCTGCTG | 3.26 z-score | 3.48 z-score
24 | CCGATTAACATCAAGGGAATCCCTGATGTTAATCGGGTCTTGATTCGCTTGACGCTGCTG | 5.4 z-score | 4.17 z-score
25 | CCGATTAACATCAAGGGAATACCTGATGTTAATCGGGTCTTGATTCGCTTGACGCTGCTG | 4.14 z-score | 2.34 z-score
26 | CCGATTAACATCAGGGATCTACCTGATGTTAATCGGGTCTTGATTCGCTTGACGCTGCTG | 1.74 z-score | 2.74 z-score
27 | CCGATTAACATCACAAACGGGGCTGATGTTAATCGGGTCTTGATTCGCTTGACGCTGCTG | 1.73 z-score | 2.88 z-score
28 | CCGATTAACATCAGGCAATTCCCTGATGTTAATCGGGTCTTGATTCGCTTGACGCTGCTG | 3.97 z-score | 3.86 z-score
29 | CCGATTAACATCACAAAATTTCCTGATGTTAATCGGGTCTTGATTCGCTTGACGCTGCTG | 1.16 z-score | 1.41 z-score
30 | CCGATTAACATCAGTACGGGAAATGATGTTAATCGGGTCTTGATTCGCTTGACGCTGCTG | 2.82 z-score | 1.94 z-score
31 | CCGATTAACATCAAATTCCCTCGTGATGTTAATCGGGTCTTGATTCGCTTGACGCTGCTG | 4.74 z-score | 3.62 z-score
32 | CCGATTAACATCAGGAAAACACCTGATGTTAATCGGGTCTTGATTCGCTTGACGCTGCTG | 3.23 z-score | 4.77 z-score
33 | CCGATTAACATCAGGCACTCCCCTGATGTTAATCGGGTCTTGATTCGCTTGACGCTGCTG | 2.69 z-score | 3.37 z-score
34 | CCGATTAACATCACGGAGTTCCCTGATGTTAATCGGGTCTTGATTCGCTTGACGCTGCTG | 1.77 z-score | 1.87 z-score
35 | CCGATTAACATCACAACCCCCCCTGATGTTAATCGGGTCTTGATTCGCTTGACGCTGCTG | 4.57 z-score | 4.53 z-score
